Results reported in PubChem BioAssay AID2012 (Sanford-Burnham Center for Chemical Genomics, 2009).
About 2,700 (0.93%) of roughly 290,000 compounds were called active. The rule behind the calls is not given here. The full list was thinned out, with actives kept by preference.

Biological target: Eukaryotic translation initiation factor 4H (Homo sapiens) (UniProt Q15056)
Experiment: human eIF4H binding inhibitors, primary screen, translation initiation inhibitor project, biochemical, uHTS, fluorescence polarization (AID 2012);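 note: calls also rest on retests at 20 µM and on dose response follow-up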
Details: eIF4H fluorescence polarization binding assay, stronger effect = higher value

SMILES | inhibition (at 35 µM) | inhibition (confirmation average, at 20 µM) [%]
Cc1ccc(C(C)C)cc1OCC(=O)Nc1ccccc1N1CCCC1 | -15.8% (inactive) | 
COC(=O)c1cc(CNC(=O)CC(C)c2ccccc2)ccc1OC (stereo not given) | -2% (inactive) | 
Cc1ccc(C)c(N2CCN(C(=O)CCCCCn3c(=S)[nH]c4ccc(N5CCOCC5)cc4c3=O)CC2)c1 | 1.4% (inactive) | 
Cc1cc(NC(=O)CN2CCCC(C)C2)n(-c2nc3ccccc3s2)n1 (stereo not given) | -0.6% (inactive) | 
COc1ccccc1C(=O)N/C(=C/c1ccc2c(c1)OCO2)C(=O)Nc1cccc(C(=O)O)c1 | -11.5% (inactive) | 
Cc1ccc(NC(=O)Nc2cccnc2)cc1 | 2.1% (inactive) | 
O=C(NCc1ccccn1)c1ccc2nc(-c3ccco3)c(-c3ccco3)nc2c1 | 97% (active) | 
Cc1ccc(OCC(=O)c2cc(C)n(Cc3ccco3)c2C)c([N+](=O)[O-])n1 | 101% (active) | 86.9
Cc1ccsc1-c1cc(C(=O)O)c2c(ccc3ccccc32)n1 | 30.1% (inactive) | 
COc1ccc2[nH]c(=O)c(-c3noc(-c4ccc(F)cc4)n3)cc2c1 | 3.8% (inactive) | 
O=C(/C=C/c1ccc2c(c1)OCO2)NCc1cn2cc(Cl)ccc2n1 | -3.3% (active) | 76.4
Cc1ccccc1C(=O)N1CCC(C(=O)Oc2ccc(C#N)cc2)CC1 | -15.9% (inactive) | 
N/C(=N\OS(=O)(=O)c1cccc([N+](=O)[O-])c1)c1ccncc1 | 73.8% (active) | 88.7
O=C(N/N=C/c1c(Cl)[nH]c2ccccc12)c1sc2ccccc2c1Cl | -8.2% (inactive) | 
Cc1nc2nc(SCC(=O)NCc3ccco3)nn2c(C)c1Cc1ccccc1 | 3.5% (inactive) | 
Cc1ccc(NC(=O)/C(=C\c2ccccc2)NC(=O)c2ccco2)cc1 | 3.5% (inactive) | 
CCN(CC)C(=O)CSC(Nc1cccc(F)c1)=C(C#N)C#N | 63% (active) | 56.7
CC(=O)Oc1ccc(-c2cccc(C(=O)N3CCCCC3)c2)cc1 | 5.5% (inactive) | 
CCN(CC)S(=O)(=O)c1ccc(-c2cn3ccc(C)cc3n2)cc1 | 1.1% (inactive) | 
O=[N+]([O-])c1cc([N+](=O)[O-])c(Oc2cc(F)cc(F)c2F)cc1NN1CCCCC1 | 0.2% (inactive) | 

SMILES | inhibition (at 35 µM) | inhibition (confirmation average, at 20 µM) [%]
O=S(=O)(c1ccc(Cl)cc1)c1nc(-c2ccccc2F)oc1NCCN1CCOCC1 | -7.4% (inactive) | 
CCCNC(=O)CCc1c(C)nc2c(c(C)nn2-c2ccccc2)c1C | -1.8% (inactive) | 
CCOc1c(OC)cccc1C(=O)NCC1(c2ccccc2)CCCC1 | -6% (inactive) | 
O=C(NCCS(=O)(=O)c1ccc(Br)cc1)c1ccccc1Cl | -7.2% (inactive) | 
CN(C(=O)CCNC(=O)Cn1ccc2ccccc2c1=O)c1ccc(Br)cc1 | 1.5% (inactive) | 
CCOc1ccc(NC(=O)c2cccc3c2C(=O)N(CC2CCCO2)C3)cc1 (stereo not given) | 3% (inactive) | 
O=C(Nc1ccc2c(c1)OCO2)c1sc2cc(Cl)ccc2c1Cl | -4% (inactive) | 
S=C(NCCc1ccccc1)N1CCn2cccc2C1c1ccncc1 (stereo not given) | 8.3% (inactive) | 
O=C(NCCCn1ccnc1)/C(=C\c1ccccc1F)NC(=O)c1ccccc1 | -6.4% (inactive) | 
O=C(NCc1ccccc1Cl)C1CCN(S(=O)(=O)c2cccc3nonc23)CC1 | 9.7% (inactive) | 
O=S(=O)(c1ccc(Br)cc1)N1CCC(c2nc3ccccc3[nH]2)CC1 | -8.2% (inactive) | 
COc1ccc(CNS(=O)(=O)c2ccc(-c3cnc(C4CC4)o3)cc2)cc1 | -9.2% (inactive) | 
COc1ccc(C(=O)NC(=S)N2CCCCC2c2cccnc2)cc1OC (stereo not given) | 2% (inactive) | 
Cc1ccc(C(=O)c2coc3ccc(O)c(CN(C)C)c23)cc1 | -10.3% (inactive) | 
Cc1cc(=O)[nH]c(SCc2cc(Cl)ccc2OC(F)F)n1 | -16.4% (inactive) | 
COc1cc(C(=O)OCC(=O)NC(C)CCc2ccccc2)cc(OC)c1OC (stereo not given) | 5.2% (inactive) | 
O=C(COC(=O)c1cccs1)NCc1cccs1 | -7.5% (inactive) | 
CC(/C=N/NC(=O)c1ccncc1)=C\c1ccco1 | 25.2% (inactive) | 
CS(=O)(=O)c1sc2nc(-c3ccccc3)cc(-c3ccccc3)c2c1N | 98.5% (active) | 
O=C(CN1CCc2cc3c(cc2C1)OCCCO3)Nc1ccccc1 | 4.5% (inactive) | 

SMILES | inhibition (at 35 µM) | inhibition (confirmation average, at 20 µM) [%]
Cc1c(-c2cccc(Cl)c2)nc2ccccc2c1C(=O)OCC(=O)N(C)C1CCS(=O)(=O)C1 (stereo not given) | -7% (inactive) | 
O=C(O)CCCC(=O)N1N=C(c2ccco2)CC1c1ccco1 (stereo not given) | 7.4% (inactive) | 
COc1cc([C@H](Cc2ccccc2)NC(C)=O)oc(=O)c1 | 100% (active) | 
O=S(=O)(Oc1ccccc1C(=S)N1CCOCC1)c1ccc(Cl)cc1 | 1% (inactive) | 
CCCc1cc(C(=O)Nc2ccc(Cl)cn2)cs1 | 2.5% (inactive) | 
CCN1CCN(CCNC(=O)c2ccc(/C=C3/Sc4ccccc4N(Cc4cccc(C)c4)C3=O)cc2)CC1 | -0.9% (active) | 95.1
COc1cc(OC)c(NC(=O)C2CCCN2C(=O)OCc2ccccc2)cc1Cl (stereo not given) | -2% (inactive) | 
Cc1cccn2c(=O)c(C=O)c(Nc3ccc(S(N)(=O)=O)cc3)nc12 | -1.8% (inactive) | 
NS(=O)(=O)c1ccc(NC(=S)N2CCCC2)cc1 | 102% (active) | 104
O=C(CC12CC3CC(CC(C3)C1)C2)NCc1ccco1 | -1% (inactive) | 
Cc1ccn2c(c1)nc(=O)c1cc(S(=O)(=O)N3CCC(C)CC3)ccc12 | -3.5% (inactive) | 
O=C(CCc1ccccc1)Nc1ccnn1C1CCN(Cc2ccc(OCCO)cc2)CC1 | 5.2% (inactive) | 
COC(=O)c1ccccc1NC(=O)CSc1n[nH]c(-c2ccncc2)n1 | 3.3% (inactive) | 
O=C(N/N=C/c1ccc([N+](=O)[O-])o1)c1cccc(S(=O)(=O)N2CCOCC2)c1 | 52% (active) | 78.6
Cc1cc(C)c2c3c(sc2n1)C(c1ccccc1)C(C#N)=C(N)O3 (stereo not given) | 1% (inactive) | 28.6
N#CC1=C(N)C(C#N)(C#N)[C@H](c2ccsc2)[C@H]2COCC=C12 | 113% (inactive) | -3.8
COc1cc2c(C(=O)N3CCN(C)CC3)c(CSc3ccccc3)n(C)c2cc1Br | 1.1% (active) | 81.5
Cc1ccc(Cl)c(OCC(=O)N2CCc3ccccc3C2)c1 | -9.4% (inactive) | 
CCN(CC)CCOc1ccc2c(c1)C(=NNC(=O)c1ccccn1)c1cc(OCCN(CC)CC)ccc1-2 | -3% (active) | 83.6
